# Source: PubChem BioAssay (NCI)
# Where “and” joins values, the source holds several entries; their conditions need not be identical. Identical values can stand only once. This is part of a sample that, as a whole, favours compounds with a hit. Of some 83,000 tested, about 20% had one in any assay.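 How to read the values: 0–100, growth inhibition (40 = 60% inhibited); 0, no net growth; -100 to 0, cell death (-40 = 40% of starting cells died; -100 = all dead).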 A number with no mark means an inactive call. The calls were made as follows: active = growth percent below 10; inactive = the rest. Where a SMILES comes first, the peptide text is derived from it.
# Test system: A498 renal
# Test: NCI-60 one-dose screen, 48 h (100 = growth as untreated, 0 = no growth, -100 = all killed)
# Details: 10 µM unless noted
row,Compound,growth
1,NC(Cc1c[nH]c2ccccc12)C(=O)O (stereo not drawn),109% and 106%
2,CC(C)NC(=O)N/C=C(\C#N)C(N)=O,112%
3,CC(=O)OCC1OC(OC(C)=O)C(OC(C)=O)C(OC(C)=O)C1OC(C)=O (stereo not drawn),112% and 85.9%
4,Cc1cc(-c2ccc(N=Nc3ccc4c(S(=O)(=O)O)cc(S(=O)(=O)O)c(N)c4c3O)c(C)c2)ccc1N=Nc1ccc2c(S(=O)(=O)O)cc(S(=O)(=O)O)c(N)c2c1O,103%
5,COc1ccc(C(=O)CC(c2ccccc2)C(C#N)c2ccccc2)cc1 (stereo not drawn),86.5%
6,Cc1ccc(=O)[nH]n1,110% and 94.1%
7,O=C1C=C(Nc2ccccc2)c2ccccc2C1=O,87% and 113%
8,CN1CNC(=O)NC1,100% and 72.4%
9,COc1cc(C(O)C2C(=O)OCC2C2(c3ccc4c(c3)OCO4)SCCCS2)cc(OC)c1OC (stereo not drawn),84.4%
10,O=C(O)/C=C\C(=O)Nc1cccc2ccccc12,96.3% and 115%
11,NN1CCOC(c2ccccc2)C1 (stereo not drawn),107%
12,c1ccc(-c2nc3ccccc3s2)cc1,100%
13,NC(Cc1ccccc1)C(=O)NC(Cc1ccccc1)C(=O)O (stereo not drawn) (H-Phe-Phe-OH; configuration not given here),93.2% and 102%
14,COc1ccc2cc1Oc1ccc(cc1)C[C@H]1c3cc(c(OC)cc3CCN1C)Oc1c(OC)c(OC)cc3c1[C@H](C2)N(C)CC3,72.1%
15,Oc1ccc(Cc2ccccc2Cl)c(O)c1,75.3%
16,CN(C)c1ccc(/C=C\C(=O)c2ccccc2)cc1,91.8% and 71.8% and 102%
17,c1ccc2c(c1)OC1OC2Oc2ccccc21,117%
18,NC1CCC(C(=O)O)CC1 (stereo not drawn),94.7% and 86.6%
19,CC1(C)COC(=S)N1,121%

row,Compound,growth
1,C/C(=C\c1ccccc1)c1ccccn1,111%
2,CCN(CCNS(C)(=O)=O)c1ccc(N)c(C)c1,104% and 94.2%
3,O=CN1CCCCC1,84.1%
4,CCCCOC(=O)/C=C\C(=O)NC(N)=O,106%
5,CC[C@H](CC[C@@H](C)[C@H]1CC[C@H]2[C@@H]3CC=C4C[C@@H](O)CC[C@]4(C)[C@H]3CC[C@]12C)C(C)C,103% and 105%
6,N#CC(C#N)N=Nc1ccc(Cl)cc1,86%
7,O=C1OC(C(O)C(O)CO)C(O)=C1O (stereo not drawn),129% and 116%
8,CCCCCCCCCCCCCCCCC(C(=O)O)C(O)(CC(=O)O)C(=O)O (stereo not drawn),113%
9,CC(C)C(C)(C)c1ccc(O)cc1,102%
10,OCC1OC(O)C(O)C(O)C1O (stereo not drawn),105%
11,CC1CCC2(OC1)OC1CC3C4CC=C5CC(O)CCC5(C)C4CCC3(C)C1C2C (stereo not drawn),110%
12,O=C(/C=C/c1ccccc1)c1ccccc1,94.2%
13,O=c1[nH]cnc2c1ncn2C1OC(CO)C(O)C1O (stereo not drawn),116% and 129% and 113%
14,Nc1ccc2c(O)cc(S(=O)(=O)O)cc2c1,102% and 100%
15,CC1CCC2(C(=O)O)CCC3(C)C(=CCC4C5(C)CCC(O)C(C)(C)C5CCC43C)C2C1C (stereo not drawn),103%
16,CC1CCC(C(C)C)C(NNC(N)=O)C1 (stereo not drawn),102%
17,CC(=O)Nc1ccc(S(N)(=O)=O)cc1,85.8% and 101%
18,Cc1cc2ccccc2cn1,100% and 197%
19,C#CCOC(=O)Nc1ccccc1,75.2%
